The structures appear in SMILES notation. Activity calls are given as the source filed them. A call without a number means that no potency is given here. Calls come from the whole dose curve; as a rule, active = well fitted activation curve with a large enough effect; inconclusive = small, poorly fitted or top-dose-only effect; inactive = no such curve, though single readings can be large or run the other way.
Potency is the fitted concentration of half-maximal effect.

The experiment in a line: Counterscreen for Identifying a Potential Treatment of Ataxia-Telangiectasia: Hit Validation. Conditions: cell-free AlphaLISA/AlphaScreen artifact counterscreen, PBS only, no cells; series mostly up to 76.9 µM. An outline of the steps: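 Cell-free AlphaLISA counterscreen: compounds (up to 76.7 uM final) in PBS with detection mix of anti-pKAP1 and anti-KAP1 antibodies on donor/acceptor beads plus lysis buffer, incubated 6 hr at 25C before AlphaScreen read.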
On the technique in general: A counterscreen serves to expose hits that act by an unwanted route or on another target.
Consider `CC12CCC(C(=O)NNc3ccc([N+](=O)[O-])cc3)(OC1=O)C2(C)C` (stereo not given), for which the Potency result is “inactive”. In the case of `COc1ccc(NCc2cc(=O)oc3cc(NC(C)=O)ccc23)cc1`, the Potency entry is “inactive”. With `O=C1/C(=C/c2ccc(N3CCOCC3)o2)SC(=Nc2ccccc2)N1CCc1c[nH]c2ccccc12` the entry was “inactive”; with `O=C(O)CCC(=O)NN1C(=O)c2ccccc2NC1c1ccco1` (stereo not given), “inactive”.

As to `O=c1c(-c2ccc(Cl)cc2)c[nH]n1-c1ccccc1`, the Potency result is “inactive”. Regarding `CCOc1ccc(NC2=NCC(=O)N2Cc2cccs2)cc1`, the Potency entry was “inactive”.

For `CCc1ccc(NC(=O)CNCc2ccc(OC)c(OC)c2)cc1`, the Potency result is “inactive”.

With `COc1cc(/C=N/NC(=O)c2c(C)nc3ccc(Cl)cn23)cc(OC)c1OC`, the Potency is 58.2 µM (active). With `CCOC(=O)CN(C(=O)CSc1nnc(COc2ccc(OC)cc2)n1CC)c1ccccc1` the entry was “inactive”.

With `Fc1ccc(C2=NOC(c3nnc(-c4ccccc4)o3)C2)cc1` (stereo not given), the Potency result is “inactive”. For `CC(C)Nc1nc(Oc2ccc(=O)n(-c3ccccc3)n2)nc(N(C)C)n1`, the Potency result is “inactive”. As for `Cc1ccc(-c2noc(CCC(=O)NC3CCN(Cc4ccccc4)CC3)n2)cc1`, the entry is “inactive”; as for `O=C(O)c1nccnc1C(=O)Nc1ccccc1-c1ccccc1`, “inactive”; as for `COc1ccccc1[C@H]1C(c2cccc(Cl)c2)=NN(c2ccccc2)[C@@H]1CO`, 29.2 µM (active). Turning to `CC(C)c1ccc(C(C(=O)NC2CCCCC2)N(C(=O)c2ccccn2)c2cccnc2)cc1` (stereo not given), the Potency entry is “inactive”. As for `OC(COC(c1ccc(F)cc1)c1ccc(F)cc1)CN1CCCC1` (stereo not given), the entry is “inactive”; as for `O=C(N/N=C/c1cccc2ccccc12)c1cccnc1`, “inactive”.

Regarding `C=CS(=O)(=O)c1sc(Cl)c(N2CCOCC2)c1[N+](=O)[O-]`, the Potency result was “inactive”. As to `O=C(O)CCCC(=O)N1N=C(c2ccccc2)CC1c1cccs1` (stereo not given), the Potency result was “inactive”. With `CCc1ccc(NC(=O)N[C@H](C(=O)O)C(C)CC)cc1` (stereo not given in full), the Potency result was “inactive”. With `Brc1c(C[n+]2ccccc2)nc2ccccn12`, the Potency result is “inactive”. With `CC(C)(C=O)C1=CC(=O)c2ccccc2C1=O`, the Potency entry is “inactive”.

On to `CC1=NOC2(C1)N(C)c1ccccc1C2(C)C` (stereo not given), for which the Potency entry is “inactive”.

As for `Cc1ccc(OC(=O)c2cc(C)nn2C(C)(C)C)cc1`, the Potency result is “inactive”. As for `COC(=O)c1cccc2c1-c1ccccc1/C2=N\NC(N)=O`, the entry is “inactive”. Take `CCC(=O)Nc1ccc(S(=O)(=O)c2ccc(NC(=O)CC)cc2)cc1`: the Potency entry was “inactive”.

Consider `CC1(C)CC2(CCO1)OC(=O)CC2C(=O)Nc1c(Cl)cccc1Cl` (stereo not given), for which the Potency result was “inactive”. With `Cc1ccc2c(c1)C(=O)CC(O)(C(F)(F)F)O2` (stereo not given) the entry was “inactive”. With `CCNC(=S)N(Cc1cc2cccc(C)c2[nH]c1=O)C1CCCC1` the entry was “inactive”. With `Cc1ccccc1OCC(=O)Nc1cccc(C(=O)O)c1` the entry was “inactive”. For the molecule `CCOc1ccc(C(=O)NC(=S)Nc2cccnc2)cc1[N+](=O)[O-]`, the Potency result is “inactive”. As for `Cc1ccc(C2(C)NC(=O)N(CC(=O)Nc3ccccc3N3CCCC3)C2=O)cc1` (stereo not given), the entry is “inactive”; as for `O=C(CSc1ccccn1)N/N=C/C=C/c1ccccc1`, “inactive”.

Regarding `c1ccc2c(c1)nc(Nc1ccc(N3CCCCC3)cc1)c1nncn12`, the Potency result is “inactive”. With `COc1ccc(C2(C)CC(C)(C)Nc3ccccc32)cc1` (stereo not given), the Potency entry was “inactive”.

Regarding `CCN(c1ccccc1)S(=O)(=O)c1ccc(Cl)c(C(=O)N(CC2CCCO2)C2CCS(=O)(=O)C2)c1` (stereo not given), the Potency result is “inactive”. For the molecule `CCOC(=O)c1[nH]c(COC(=O)c2ccccc2NC(=O)c2ccco2)c(C(=O)OCC)c1C`, the Potency entry is “inactive”.

`CN(C)Cc1ccc(F)cc1Sc1cc(Cl)ccc1Cl`: the Potency result is “inactive”. With `Nc1nc2ccccc2cc1-c1cccs1` the entry was “inactive”; with `Fc1cccc(Cl)c1/C=C/c1cnc2ccccc2n1`, “inactive”.

The values above are taken from PubChem BioAssay AID493185 (National Center for Advancing Translational Sciences (NCATS), 2011).
